Screening results deposited in PubChem by Sanford-Burnham Center for Chemical Genomics.
Artemis endo inh: Artemis (human) endonuclease inhibition; Q96SD1; recombinant Artemis, quenched FAM hairpin cleavage fluorescence; inhibition, % at 10 µM; 30,000 tested, 0.78% active;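 active = at 10 µM dose, at least 30% inhibition, measured as corrected fluorescence normalized to stimulator and neutral control wells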
Hits are given with their value; - = inactive. The entries come from a sample that favours hits as a whole.

SMILES | Artemis endo inh
COCCOC(=O)c1c(N)n(Cc2ccco2)c2nc3ccccc3nc12 | -
CN1C2CCC1CC(OC(=O)c1cc(Cl)cc(Cl)c1)C2 (configuration not stated) | -
CCOc1ccccc1C1SCC(=O)Nc2c1c(=O)[nH]n2C(CC)CC (configuration not stated) | -
COc1ccccc1/C=C1/C(=N/O)C2CCN1CC2 | -
Nc1c(C(=O)NC2CCCC2)c2nc3ccccc3nc2n1CC1CCCO1 (configuration not stated) | 31
Cc1nc2c(=O)n(C)c(=O)nc-2n(C)n1 | 78
COC(=O)c1c(N)n(Cc2ccc(OC)cc2)c2nc3ccccc3nc12 | 31
Fc1cccc(CCNCc2ccccn2)c1 | -
Cc1ccc(C)c(C2(O)CC(C)N(C)CC2C)c1 (configuration not stated) | -
CC(C)OCCCNC(=O)c1c(N)n(Cc2cccs2)c2nc3ccccc3nc12 | -
Cc1cc(C)nc(-n2c(C)nc3cc(Cl)ccc3c2=O)c1 | -
CC(C)n1nnnc1CN1CCN(C)CC1 | -
CC(=O)c1ccc2c(c1)C1C(Cl)C(Sc3ccccc3[N+](=O)[O-])CC1C(c1ccccc1[N+](=O)[O-])N2 (configuration not stated) | 31
COCCCn1c(N)c(C(=O)OCCOC)c2nc3ccccc3nc21 | 38
O=C1NC(=O)C(CCc2ccccn2)(Cc2ccc3c(c2)OCO3)C(=O)N1CCc1ccccc1 (configuration not stated) | -
OC1(CN2CCOCC2)C2CC3CC(C2)CC1C3 (configuration not stated) | -
COc1ccc(Nc2ncc(C(=O)N3CCC4(CC3)OCCO4)c3ccccc23)cc1 | -
CCOP(=O)(C#CC(C)(C)C)C1(O)CCCCC1 (configuration not stated) | -
C(#CCN1CCOCC1)COCc1ccccc1 | -
COCCOC(=O)c1c(N)n(Cc2ccc(OC)cc2)c2nc3ccccc3nc12 | -
CC(C)OC(=O)c1c(N)n(Cc2ccco2)c2nc3ccccc3nc12 | -
CCOC(=O)c1c(N)n(CCCOC(=O)c2ccco2)c2nc3ccccc3nc12 | -
Cc1cc(C)n(CCOC(=O)C2C(C=C(Cl)Cl)C2(C)C)n1 (configuration not stated) | -
COc1cccc(-n2c(O)c(C=NCCN3CCOCC3)c(=O)[nH]c2=O)c1 | -
O=C(CCc1nc(-c2ccccc2F)no1)N1CCC2(CC1)OCCO2 | -
